# Screening data deposited in PubChem by National Center for Advancing Translational Sciences (NCATS).
# The sample as a whole holds a higher share of hits than the screen did.
# HT1080 IDH1KD tx: kills HT-1080 cells with IDH1 knockdown; 2% of 360,000 active; HT-1080 IDH1 knockdown viability, ATP luminescence, 48 h; Potency, µM (doses to about 46.1 µM), for the others: at the highest dose activity, negative = toxicity, most hits filed as cytotoxic; AID 686971;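 note: potency is the fitted concentration of half-maximal effect; 0% = DMSO wells and -100% = cell-free medium wells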
#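 % activity derives from luminescence (CellTiter-Glo), normalised to DMSO and no-cell wells. HT-1080-IDH1KD cells, 750/well, had 48 h compound exposure at 37 °C.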
# HT1080NT lethal: kills 2HG-producing HT-1080-NT fibrosarcoma cells | HT-1080-NT fibrosarcoma viability, CellTiter-Glo ATP luminescence, 48 h | Potency, µM (series often up to 46.1 µM), for the others: top-dose activity, negative = less viability, usual class: cytotoxic | 1.6% of 360,000 active | AID 686970;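 note: NT is the 2HG producing partner of a matched IDH1 knockdown line; potency is the fitted concentration of half-maximal effect; 0% = DMSO-treated cells and -100% = media-only wells without cells; nearly all actives have a fitted effect of over 55% in size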
#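 Viability of the 2HG-overproducing fibrosarcoma line after 48 hours of compound exposure at 37 degrees C was determined by luminescence with CellTiter-Glo, and concentration-effect curves were then fitted and categorized.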
# IL-1B inflam inh: blocks inflammasome-driven IL-1 beta release; THP-1 LPS/ATP IL-1B secretion, AlphaLISA, 16 h; stronger effect = lower value; AID 743279; activity change, % at 57.5 µM; 4.7% of 360,000 active; in the data active = activity change below about -50%; inconclusive = mostly about -30% to -49%
#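 Secreted IL-1B measured by AlphaLISA bead assay after 16 h compound exposure of THP-1 cells; compounds (final up to 57.5 uM) added 1 h before LPS (250 ng/mL) and ATP (1.25 mM) stimulation; lower signal means less secretion.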
# TDP1 cell CPT: DT40-hTDP1 cell growth loss with CPT; Potency, µM (series often up to 46.2 µM), without a hit: at the highest dose activity change, negative = growth inhibition, most hits filed as inhibitors; chicken DT40 Tdp1-/-;hTDP1 cells + 20 nM CPT, ATP luminescence, 48 h; 12% of 420,000 active; AID 686979; note: potency is the fitted concentration of half-maximal effect; nearly all actives have a fitted effect of over 55% in size
#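 Cell growth measured by CellTiter-Glo luminescence after a minimum 48 h, 37 C compound exposure with 20 nM CPT in Tdp1-knockout DT40 cells stably expressing hTDP1, seeded 400/well; qHTS titration format.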
# TDP1 cell noCPT: qHTS for Inhibitors of human tyrosyl-DNA phosphodiesterase 1 (TDP1): qHTS in cells in absence of CPT | Potency, µM (top dose mostly 46.2 µM), inactives show top-dose activity change, negative = growth inhibition, hits mostly inhibitors | AID 686978, 2013 | 15% of 420,000 active | DT40 Tdp1-/- hTDP1 cells, no CPT, ATP luminescence, 48 h; note: potency is the fitted concentration of half-maximal effect; nearly all actives have a fitted effect of over 55% in size
#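 A cellular qHTS used chicken DT40 cells lacking endogenous Tdp1 but carrying stably transfected human TDP1. Compounds were applied without camptothecin, and cell growth kinetics were judged by ATP-dependent luminescence after ≥48 hr.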
# 12-LOX inh: ALOX12 (human) lipoxygenase inhibition; Potency, µM (highest dose often 108 µM), inactives show at the highest dose activity change, negative = inhibition, most hits filed as inhibitors; 1.1% of 580,000 active; purified 12hLO, xylenol orange hydroperoxide absorbance; P18054; note: potency is the fitted concentration of half-maximal effect
# Target sequence (P18054 whole entry, looked up): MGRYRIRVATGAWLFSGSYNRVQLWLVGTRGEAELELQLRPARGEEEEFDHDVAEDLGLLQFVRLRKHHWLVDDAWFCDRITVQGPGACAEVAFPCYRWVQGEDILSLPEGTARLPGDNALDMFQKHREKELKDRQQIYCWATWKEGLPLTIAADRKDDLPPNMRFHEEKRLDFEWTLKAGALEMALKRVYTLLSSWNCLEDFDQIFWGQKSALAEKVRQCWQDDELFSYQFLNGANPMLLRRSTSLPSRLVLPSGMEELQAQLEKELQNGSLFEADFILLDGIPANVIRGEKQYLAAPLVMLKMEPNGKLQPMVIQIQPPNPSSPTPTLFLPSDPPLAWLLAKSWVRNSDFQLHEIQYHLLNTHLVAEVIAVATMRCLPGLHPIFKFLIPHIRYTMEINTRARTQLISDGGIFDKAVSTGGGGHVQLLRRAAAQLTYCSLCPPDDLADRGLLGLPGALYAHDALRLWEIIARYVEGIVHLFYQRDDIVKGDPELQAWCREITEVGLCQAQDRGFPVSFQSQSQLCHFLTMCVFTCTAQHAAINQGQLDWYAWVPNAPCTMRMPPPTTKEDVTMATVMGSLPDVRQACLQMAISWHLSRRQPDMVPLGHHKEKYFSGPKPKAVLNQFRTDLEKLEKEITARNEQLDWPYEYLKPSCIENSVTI
#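 Purified human 12hLO at 150 nM in 25 mM Hepes, 0.01% Triton X-100, pH 7.0, preincubated 15 min at room temperature with compound. Reaction started with 40 uM arachidonic acid, 30 min at room temperature. Hydroperoxide measured by Fe-xylenol orange, 573/405 nm absorbance ratio.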
# Active calls of the source: *; u = inconclusive; x = no result given; [ ] = dose if it differs, or a comment. Unless noted, calls come from the whole dose curve; as a rule, active = well fitted curve in the direction sought with a large enough effect; inconclusive = small, poorly fitted or top-dose-only effect, or another doubt; inactive = no such curve, though single readings can be large; an effect the other way counts as inactive or inconclusive. Unless noted, % is set by controls: 0 for no effect and ±100 for the full control effect.
SMILES,HT1080 IDH1KD tx,HT1080NT lethal,IL-1B inflam inh,TDP1 cell CPT,TDP1 cell noCPT,12-LOX inh
CSc1ccccc1OCc1cc(C(=O)NCCN2CCCc3ccccc32)no1,12µM*,-24%,-10,u,15µM*,-11%
COc1cc(/C=N/NC(=S)N/N=C/c2cc(OC)c(OC)c(OC)c2)cc(OC)c1OC,-1%,-5%,10,4.1µM*,3.7µM*,2%
CN(/N=C/c1ccc(N(C)C)cc1)C1=NS(=O)(=O)c2ccccc21,u,u,-12,4.1µM*,u,-22%
Cc1ccc(C(=O)CC2(O)C(=O)N(CCc3ccccc3)c3ccc(Cl)cc32)cc1 (stereo not given),x,x,x,21µM*,23µM*,u
Cc1ccc(C)c(N2CCN(CCCNC(=O)c3ccc4nc(C(C)C)oc4c3)CC2)c1,x,x,x,7.3µM*,3.7µM*,u
COc1cc(Br)cc(-c2nc3c(c(=O)[nH]c(=O)n3Cc3ccccc3)n2C)c1O,-2%,-1%,28,16µM*,23µM*,0%
O=C(NCc1ccc(Cl)cc1)c1ccc(-c2ccccc2C(F)(F)F)o1,-4%,14%,-15,21µM*,23µM*,-8%
O=C(Cn1ccn2nc(-c3ccccc3)c(CO)c2c1=O)Nc1ccccc1,x,x,x,x,x,-12%
Cc1ccc(OCC(=O)N2c3ccccc3CC2C)c([N+](=O)[O-])n1 (stereo not given),2%,-1%,-7,16µM*,-87%,-11%
c1ccc(-c2ccc3c(c2)c2c4n3CCN=C4CCC2)cc1,u,u,u,23µM*,u,u
Cc1cc2nc(-c3cccc(Br)c3)c(CC(C)(C)C)n2c(C)c1Br,-22%,-27%,15,u,-44%,-39%
CCOC(=O)c1nc(N)c(C(=O)OCC)[nH]1,15%,22%,2,u,29µM*,0%
O=C(NCc1ccc2c(c1)OCO2)c1c(F)c(F)c(F)c(F)c1F,0%,-15%,-65*,-9%,4%,0%
CCOC(=O)CN1N=C(/C=C/c2ccc(C(C)C)cc2)CCC1=O,-11%,-8%,-56*,u,u,-9%
c1ccc(-c2csc3ncnc(Oc4ccc5ccccc5c4)c23)cc1,x,x,x,x,x,-11%
COC(=O)c1ccc(Cl)cc1NC(=O)Nc1nnc(N(C)Cc2ccccc2)s1,x,x,x,-21%,-22%,-9%
Cn1c(=O)[nH]c(=O)c2c1nc(N/N=C/c1cccnc1)n2Cc1ccc(Cl)cc1,-5%,-3%,38,3%,6%,u
Cc1ccc(NC(=O)CN(C)C(=O)c2cccnc2Nc2cccc(C(F)(F)F)c2)cc1,u,u,-79*,u,u,-24%
COCc1noc([C@@H]2CN(Cc3cccc(C#N)c3)C[C@H]2COC)n1,x,x,x,x,x,10%
COc1ccc(C(=O)O)c(O)c1,4%,7%,0,2%,-14%,-8%
O=C(O)/C=C/c1c(F)cccc1Cl,x,x,x,x,x,0%
NC(CCc1ccccc1)c1csc(Nc2ccc(C(=O)NCCO)cc2)n1 (stereo not given),-29%,-11%,-15,u,23µM*,-12%
Cc1ccc(NC(=O)c2c(C)oc3ncn(C)c(=O)c23)cc1F,x,x,x,u,18µM*,-11%
CCSc1ncc(Cl)c(C(=O)Nc2ccccc2OC)n1,0%,1%,55,-1%,6%,23%
CCOC(=O)C1=C(c2ccccc2)NC(=S)NC1c1cc([N+](=O)[O-])ccc1OC (stereo not given),-4%,-5%,-6,-25%,u,40µM*
Cc1ccc(-c2ccc(=O)n(CC(=O)N3CCN(c4cccc(C)c4)C(C)C3)n2)cc1 (stereo not given),-20%,-29%,-61*,u,-22%,8%[57.4 µM]
CSc1ccc(-c2cccc([N+](=O)[O-])c2)nn1,-4%,-17%,-6,16%,-29%,-9%
CSC1=N/C(=C\c2cc(C)ccc2C)C(=O)S1,x,x,x,x,x,-18%
